Common to all, as to experiment: DAPPL (digital affinity profiling via proximity ligation, sequencing); 10 mM Tris-HCl pH 7.5, 50 mM NaCl, 1 mM DTT, 4% glycerol, room temperature, 30 min; GST-TFs on glutathione beads, 16-mer random dsDNA library, 0.1% formaldehyde crosslink after washing; high values mean tight binding
For one experiment, the target named is T1, FEV (Homo sapiens, UniProt Q99581 1-238).
T1 sequence: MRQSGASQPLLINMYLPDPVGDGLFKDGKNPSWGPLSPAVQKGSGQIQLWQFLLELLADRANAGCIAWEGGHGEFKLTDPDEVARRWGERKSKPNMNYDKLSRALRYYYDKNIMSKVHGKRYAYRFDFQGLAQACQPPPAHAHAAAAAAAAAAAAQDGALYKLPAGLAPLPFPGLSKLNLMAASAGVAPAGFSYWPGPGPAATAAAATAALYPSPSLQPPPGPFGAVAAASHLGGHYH
The note with it: protein: recombinant; tags: N-terminal GST; dsDNA, one strand shown. The procedure, abridged: (§1)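 Yeast served to express human transcription factors as GST fusions, which were then captured on glutathione beads and labelled with DNA barcodes. Pooled with a tag-only sample, they were incubated with 200 nmole of a 16-mer random double-stranded DNA library for 30 min at room temperature in Tris/NaCl/DTT/glycerol buffer, washed, crosslinked with 0.1% formaldehyde, ligated by proximity, amplified by PCR and sequenced. Dividing each hexamer's read frequency for a factor by its frequency for the tag-only sample gives the binding signal.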

In the next experiment the target is ETV5 (Homo sapiens, UniProt P41161 1-510). The note with it: protein: recombinant; tags: N-terminal GST; dsDNA, one strand shown. The procedure, abridged:
as §1

The target of another experiment is HSF1 (Homo sapiens, UniProt Q00613 1-529). The note with it: protein: recombinant; tags: N-terminal GST; chain copies: 3; dsDNA, one strand shown. The procedure, abridged:
as §1

A further experiment addresses T2, SPIC (Homo sapiens, UniProt Q8N5J4 1-248).
T2 sequence: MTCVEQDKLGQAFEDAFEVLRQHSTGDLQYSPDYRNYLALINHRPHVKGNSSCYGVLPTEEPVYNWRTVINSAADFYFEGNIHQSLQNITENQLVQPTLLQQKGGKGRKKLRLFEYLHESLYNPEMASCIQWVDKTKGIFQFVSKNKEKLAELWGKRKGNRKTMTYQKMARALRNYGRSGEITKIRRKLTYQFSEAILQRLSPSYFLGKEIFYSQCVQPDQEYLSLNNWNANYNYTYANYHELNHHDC
The note with it: protein: recombinant; tags: N-terminal GST; dsDNA, one strand shown. The procedure, abridged:
as §1

The target of the next experiment is ELF4 (Homo sapiens, UniProt Q99607 1-663). The note with it: protein: recombinant; tags: N-terminal GST; dsDNA, one strand shown. The procedure, abridged: as §1
Chain of ELF4 (Q99607 whole entry): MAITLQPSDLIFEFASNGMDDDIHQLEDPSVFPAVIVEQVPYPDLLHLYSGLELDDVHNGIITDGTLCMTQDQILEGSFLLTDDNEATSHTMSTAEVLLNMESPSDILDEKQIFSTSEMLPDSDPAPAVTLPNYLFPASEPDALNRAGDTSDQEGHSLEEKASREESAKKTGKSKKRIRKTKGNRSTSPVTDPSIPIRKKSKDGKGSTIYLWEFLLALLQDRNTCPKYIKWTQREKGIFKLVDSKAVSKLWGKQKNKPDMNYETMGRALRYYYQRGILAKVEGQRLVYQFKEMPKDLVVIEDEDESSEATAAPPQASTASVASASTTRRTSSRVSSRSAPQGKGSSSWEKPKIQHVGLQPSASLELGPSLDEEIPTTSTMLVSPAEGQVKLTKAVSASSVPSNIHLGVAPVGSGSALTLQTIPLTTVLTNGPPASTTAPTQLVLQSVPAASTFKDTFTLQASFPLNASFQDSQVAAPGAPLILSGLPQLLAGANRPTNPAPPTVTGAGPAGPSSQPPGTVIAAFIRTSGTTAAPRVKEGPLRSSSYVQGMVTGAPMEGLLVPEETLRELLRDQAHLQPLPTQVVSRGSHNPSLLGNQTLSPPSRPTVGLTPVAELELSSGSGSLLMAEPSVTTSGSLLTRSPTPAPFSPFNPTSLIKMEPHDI
For a further experiment, the target named is T3, ELK4 (Homo sapiens, UniProt P28324-2 1-405).
T3 sequence: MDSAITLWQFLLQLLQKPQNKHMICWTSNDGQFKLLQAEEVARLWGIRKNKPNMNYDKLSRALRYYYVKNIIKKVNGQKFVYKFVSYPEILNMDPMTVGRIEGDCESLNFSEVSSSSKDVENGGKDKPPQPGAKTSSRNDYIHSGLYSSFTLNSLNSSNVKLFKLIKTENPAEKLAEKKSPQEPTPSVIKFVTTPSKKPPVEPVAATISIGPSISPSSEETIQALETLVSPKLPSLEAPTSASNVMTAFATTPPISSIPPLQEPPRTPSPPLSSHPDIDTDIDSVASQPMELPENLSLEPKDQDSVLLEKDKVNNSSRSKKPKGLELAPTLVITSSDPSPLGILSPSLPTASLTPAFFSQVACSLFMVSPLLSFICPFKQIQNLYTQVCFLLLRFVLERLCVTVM
The note with it: protein: recombinant; tags: N-terminal GST; dsDNA, one strand shown. The method in brief: as §1

The target of the next experiment is T4, ETV2 (Homo sapiens, UniProt O00321 1-342).
T4 sequence: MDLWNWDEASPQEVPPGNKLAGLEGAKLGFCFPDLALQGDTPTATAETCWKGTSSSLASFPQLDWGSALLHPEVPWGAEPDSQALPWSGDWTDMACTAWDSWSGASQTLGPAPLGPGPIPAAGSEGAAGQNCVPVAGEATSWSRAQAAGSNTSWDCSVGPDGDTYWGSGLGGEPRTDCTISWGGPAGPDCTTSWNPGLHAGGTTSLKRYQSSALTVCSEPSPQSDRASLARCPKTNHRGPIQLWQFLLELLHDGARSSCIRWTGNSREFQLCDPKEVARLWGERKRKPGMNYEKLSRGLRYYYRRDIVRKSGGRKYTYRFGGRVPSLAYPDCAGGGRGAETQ
The note with it: protein: recombinant; tags: N-terminal GST; dsDNA, one strand shown. The procedure, abridged: as §1

The next experiment deals with T5, ELF3 (Homo sapiens, UniProt P78545 1-371).
T5 sequence: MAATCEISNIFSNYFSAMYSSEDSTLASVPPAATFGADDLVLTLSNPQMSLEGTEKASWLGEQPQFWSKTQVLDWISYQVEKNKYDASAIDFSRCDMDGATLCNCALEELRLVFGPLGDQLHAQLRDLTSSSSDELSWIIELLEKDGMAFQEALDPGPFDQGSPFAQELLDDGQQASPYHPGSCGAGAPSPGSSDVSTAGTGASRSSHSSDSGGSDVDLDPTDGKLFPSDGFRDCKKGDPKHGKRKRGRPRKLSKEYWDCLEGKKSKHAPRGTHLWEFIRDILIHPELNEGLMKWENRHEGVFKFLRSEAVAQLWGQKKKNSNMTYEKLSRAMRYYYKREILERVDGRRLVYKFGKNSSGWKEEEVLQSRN
The note with it: protein: recombinant; tags: N-terminal GST; dsDNA, one strand shown. The method in brief:
as §1

A further experiment deals with CRX (Homo sapiens, UniProt O43186 1-299). The note with it: protein: recombinant; tags: N-terminal GST; dsDNA, one strand shown. The procedure, abridged:
as §1

A further experiment concerns the target ETV1 (Homo sapiens, UniProt P50549 1-477). The note with it: protein: recombinant; tags: N-terminal GST; dsDNA, one strand shown. The procedure, abridged: as §1
In the next experiment the target is T6, ERF (Homo sapiens, UniProt P50548 1-548).
T6 sequence: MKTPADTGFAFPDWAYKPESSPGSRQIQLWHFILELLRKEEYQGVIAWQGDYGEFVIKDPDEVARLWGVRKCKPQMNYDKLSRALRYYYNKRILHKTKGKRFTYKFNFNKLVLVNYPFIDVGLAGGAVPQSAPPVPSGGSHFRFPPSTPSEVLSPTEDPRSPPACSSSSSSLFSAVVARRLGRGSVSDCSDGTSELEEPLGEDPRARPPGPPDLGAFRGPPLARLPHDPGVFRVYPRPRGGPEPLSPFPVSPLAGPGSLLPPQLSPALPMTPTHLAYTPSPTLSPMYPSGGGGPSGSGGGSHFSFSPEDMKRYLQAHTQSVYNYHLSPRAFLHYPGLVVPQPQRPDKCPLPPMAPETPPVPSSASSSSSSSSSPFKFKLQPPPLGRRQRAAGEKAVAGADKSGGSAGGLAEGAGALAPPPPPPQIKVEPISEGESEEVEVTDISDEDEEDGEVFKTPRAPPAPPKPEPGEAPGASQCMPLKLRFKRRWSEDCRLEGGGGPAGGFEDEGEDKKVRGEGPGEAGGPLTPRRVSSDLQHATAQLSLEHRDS
The note with it: protein: recombinant; tags: N-terminal GST; dsDNA, one strand shown. The method in brief:
as §1

A further experiment concerns the target T7, ETV3L (Homo sapiens, UniProt Q6ZN32 1-361).
T7 sequence: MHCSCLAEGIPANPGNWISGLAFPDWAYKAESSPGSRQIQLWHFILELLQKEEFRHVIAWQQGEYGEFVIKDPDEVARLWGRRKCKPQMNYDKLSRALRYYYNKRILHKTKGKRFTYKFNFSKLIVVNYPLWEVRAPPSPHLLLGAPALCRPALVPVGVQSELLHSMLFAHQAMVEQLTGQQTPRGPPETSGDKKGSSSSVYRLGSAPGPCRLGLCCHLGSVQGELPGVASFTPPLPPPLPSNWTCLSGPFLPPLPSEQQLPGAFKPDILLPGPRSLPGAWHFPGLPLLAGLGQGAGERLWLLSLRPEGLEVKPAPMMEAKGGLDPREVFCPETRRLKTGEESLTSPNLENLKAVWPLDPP
The note with it: protein: recombinant; tags: N-terminal GST; dsDNA, one strand shown. The procedure, abridged: as §1

The next experiment addresses T8, ETS2 (Homo sapiens, UniProt P15036 1-469).
T8 sequence: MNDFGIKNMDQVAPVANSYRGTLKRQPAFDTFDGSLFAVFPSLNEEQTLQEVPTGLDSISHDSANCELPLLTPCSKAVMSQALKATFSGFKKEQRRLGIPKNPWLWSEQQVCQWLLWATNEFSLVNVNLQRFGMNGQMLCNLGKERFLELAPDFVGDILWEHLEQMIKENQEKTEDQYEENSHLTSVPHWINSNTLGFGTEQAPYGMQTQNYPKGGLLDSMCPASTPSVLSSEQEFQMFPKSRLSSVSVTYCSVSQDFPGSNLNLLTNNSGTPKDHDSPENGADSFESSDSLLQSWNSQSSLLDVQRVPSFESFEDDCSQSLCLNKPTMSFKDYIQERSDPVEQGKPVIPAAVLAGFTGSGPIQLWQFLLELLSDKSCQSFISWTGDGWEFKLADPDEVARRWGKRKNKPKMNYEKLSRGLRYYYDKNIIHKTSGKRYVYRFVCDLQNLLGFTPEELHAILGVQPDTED
The note with it: protein: recombinant; tags: N-terminal GST; dsDNA, one strand shown. The method in brief:
as §1

The next experiment concerns the target T9, SPDEF (Homo sapiens, UniProt O95238 1-335).
T9 sequence: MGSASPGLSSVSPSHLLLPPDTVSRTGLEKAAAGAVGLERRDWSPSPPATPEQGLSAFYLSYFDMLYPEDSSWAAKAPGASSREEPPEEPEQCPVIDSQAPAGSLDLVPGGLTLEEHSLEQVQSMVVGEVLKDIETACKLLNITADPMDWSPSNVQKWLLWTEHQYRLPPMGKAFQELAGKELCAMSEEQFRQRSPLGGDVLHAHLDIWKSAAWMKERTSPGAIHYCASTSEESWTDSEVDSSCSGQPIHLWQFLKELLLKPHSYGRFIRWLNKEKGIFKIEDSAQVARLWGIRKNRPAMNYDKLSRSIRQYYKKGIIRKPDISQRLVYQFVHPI
The note with it: protein: recombinant; tags: N-terminal GST; dsDNA, one strand shown. The procedure, abridged: as §1

The next experiment addresses T10, ETV7 (Homo sapiens, UniProt Q9Y603 1-341).
T10 sequence: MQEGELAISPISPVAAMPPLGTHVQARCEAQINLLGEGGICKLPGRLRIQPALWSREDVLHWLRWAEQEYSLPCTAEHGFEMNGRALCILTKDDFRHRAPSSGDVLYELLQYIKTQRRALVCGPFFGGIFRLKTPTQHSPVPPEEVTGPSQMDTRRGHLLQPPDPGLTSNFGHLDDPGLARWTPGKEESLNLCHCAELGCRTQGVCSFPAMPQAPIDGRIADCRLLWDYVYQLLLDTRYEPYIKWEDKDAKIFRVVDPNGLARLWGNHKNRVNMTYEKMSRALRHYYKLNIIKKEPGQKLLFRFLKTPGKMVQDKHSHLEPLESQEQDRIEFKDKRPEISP
The note with it: protein: recombinant; tags: N-terminal GST; dsDNA, one strand shown. The method in brief: as §1

The next experiment concerns the target T11, ELF5 (Homo sapiens, UniProt Q9UKW6-2 1-255).
T11 sequence: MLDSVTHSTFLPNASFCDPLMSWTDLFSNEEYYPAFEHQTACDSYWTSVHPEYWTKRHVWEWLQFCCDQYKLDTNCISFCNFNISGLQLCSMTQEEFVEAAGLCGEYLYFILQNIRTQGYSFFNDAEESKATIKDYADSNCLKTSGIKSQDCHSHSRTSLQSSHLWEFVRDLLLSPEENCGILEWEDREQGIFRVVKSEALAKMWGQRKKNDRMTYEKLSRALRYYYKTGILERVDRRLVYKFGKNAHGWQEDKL
The note with it: protein: recombinant; tags: N-terminal GST; dsDNA, one strand shown. The procedure, abridged:
as §1

A further experiment has as its target T12, ETV3 (Homo sapiens, UniProt P41162-2 1-143).
T12 sequence: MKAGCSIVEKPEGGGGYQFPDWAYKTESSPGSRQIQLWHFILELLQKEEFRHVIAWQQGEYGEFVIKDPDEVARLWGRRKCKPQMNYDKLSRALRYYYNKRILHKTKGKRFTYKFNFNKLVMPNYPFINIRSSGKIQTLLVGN
The note with it: protein: recombinant; tags: N-terminal GST; dsDNA, one strand shown. The method in brief:
as §1

The next experiment addresses ETV6 (Homo sapiens, UniProt P41212 1-452). The note with it: protein: recombinant; tags: N-terminal GST; dsDNA, one strand shown. The method in brief: as §1

Chain of HSF1 (Q00613 whole entry): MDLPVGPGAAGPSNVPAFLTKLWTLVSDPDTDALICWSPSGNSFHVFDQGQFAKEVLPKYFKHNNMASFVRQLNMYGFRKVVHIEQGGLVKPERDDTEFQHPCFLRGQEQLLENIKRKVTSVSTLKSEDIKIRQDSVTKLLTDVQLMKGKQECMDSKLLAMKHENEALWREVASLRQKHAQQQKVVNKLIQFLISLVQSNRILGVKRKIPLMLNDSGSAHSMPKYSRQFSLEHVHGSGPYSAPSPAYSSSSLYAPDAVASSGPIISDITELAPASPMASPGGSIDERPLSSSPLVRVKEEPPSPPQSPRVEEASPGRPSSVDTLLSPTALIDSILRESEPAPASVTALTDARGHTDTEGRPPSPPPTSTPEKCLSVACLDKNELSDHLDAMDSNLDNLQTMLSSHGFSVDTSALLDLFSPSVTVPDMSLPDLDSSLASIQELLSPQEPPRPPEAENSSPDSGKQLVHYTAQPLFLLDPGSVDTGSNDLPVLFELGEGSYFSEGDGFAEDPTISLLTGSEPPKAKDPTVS
Chain of ETV5 (P41161 whole entry): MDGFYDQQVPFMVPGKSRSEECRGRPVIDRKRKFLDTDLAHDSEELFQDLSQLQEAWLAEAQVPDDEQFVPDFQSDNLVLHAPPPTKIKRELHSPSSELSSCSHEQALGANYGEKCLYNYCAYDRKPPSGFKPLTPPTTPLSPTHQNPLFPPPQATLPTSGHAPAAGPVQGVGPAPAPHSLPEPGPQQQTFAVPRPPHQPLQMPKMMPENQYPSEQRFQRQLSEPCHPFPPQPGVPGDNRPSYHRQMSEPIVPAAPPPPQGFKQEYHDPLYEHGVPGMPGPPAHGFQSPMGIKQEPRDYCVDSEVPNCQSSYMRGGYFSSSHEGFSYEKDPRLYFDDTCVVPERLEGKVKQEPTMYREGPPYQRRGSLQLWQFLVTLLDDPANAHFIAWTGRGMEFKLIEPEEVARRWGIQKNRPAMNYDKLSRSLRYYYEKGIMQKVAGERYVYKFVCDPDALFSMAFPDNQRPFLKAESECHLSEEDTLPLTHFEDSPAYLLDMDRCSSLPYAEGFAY
Chain of ETV1 (P50549 whole entry): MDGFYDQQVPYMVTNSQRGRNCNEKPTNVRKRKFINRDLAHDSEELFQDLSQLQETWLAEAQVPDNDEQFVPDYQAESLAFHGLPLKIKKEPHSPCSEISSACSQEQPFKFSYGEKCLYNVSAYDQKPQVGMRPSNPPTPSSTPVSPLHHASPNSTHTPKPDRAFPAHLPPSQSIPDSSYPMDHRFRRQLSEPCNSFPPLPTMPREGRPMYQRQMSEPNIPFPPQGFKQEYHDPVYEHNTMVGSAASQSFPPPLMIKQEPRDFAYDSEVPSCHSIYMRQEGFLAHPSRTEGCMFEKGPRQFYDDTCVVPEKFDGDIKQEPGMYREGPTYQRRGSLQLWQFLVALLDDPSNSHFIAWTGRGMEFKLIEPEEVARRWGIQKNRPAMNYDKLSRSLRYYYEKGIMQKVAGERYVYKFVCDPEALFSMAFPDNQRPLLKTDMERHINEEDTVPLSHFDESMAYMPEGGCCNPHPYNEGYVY
Chain of CRX (O43186 whole entry): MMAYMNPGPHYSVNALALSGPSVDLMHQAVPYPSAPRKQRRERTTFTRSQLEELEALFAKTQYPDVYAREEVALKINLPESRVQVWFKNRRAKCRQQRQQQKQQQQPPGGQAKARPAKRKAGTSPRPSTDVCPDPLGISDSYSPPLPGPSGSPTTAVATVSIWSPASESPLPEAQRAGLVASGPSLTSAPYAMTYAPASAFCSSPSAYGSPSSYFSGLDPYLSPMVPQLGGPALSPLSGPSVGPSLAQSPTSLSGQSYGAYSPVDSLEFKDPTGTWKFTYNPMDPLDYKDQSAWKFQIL
Chain of ETV6 (P41212 whole entry): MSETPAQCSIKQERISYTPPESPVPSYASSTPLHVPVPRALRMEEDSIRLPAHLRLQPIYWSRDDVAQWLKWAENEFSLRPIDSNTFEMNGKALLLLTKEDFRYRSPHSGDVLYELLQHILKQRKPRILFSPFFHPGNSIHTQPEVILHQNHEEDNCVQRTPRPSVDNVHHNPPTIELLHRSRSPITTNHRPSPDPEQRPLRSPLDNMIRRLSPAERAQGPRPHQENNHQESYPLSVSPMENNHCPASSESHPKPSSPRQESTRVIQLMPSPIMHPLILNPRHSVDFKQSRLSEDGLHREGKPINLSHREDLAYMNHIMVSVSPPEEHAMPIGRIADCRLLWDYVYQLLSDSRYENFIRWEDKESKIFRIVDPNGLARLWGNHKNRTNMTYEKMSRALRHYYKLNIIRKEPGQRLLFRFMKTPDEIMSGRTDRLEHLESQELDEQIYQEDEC

For TTTATG, the binding signal in the experiment with FEV is 1.26 fold enrichment (6-mer frequency, TF over GST control); in the experiment with ETV5, 1.36 fold enrichment (6-mer frequency, TF over GST control); with HSF1, 1.37 fold enrichment (6-mer frequency, TF over GST control); with SPIC, 1.5 fold enrichment (6-mer frequency, TF over GST control); in the experiment with ELF4 it was 1.21 fold enrichment (6-mer frequency, TF over GST control); with ELK4 it was 1.16 fold enrichment (6-mer frequency, TF over GST control). Moreover, the binding signal with ETV2 was 1.34 fold enrichment (6-mer frequency, TF over GST control); with ELF3, 1.37 fold enrichment (6-mer frequency, TF over GST control); with CRX, 1.74 fold enrichment (6-mer frequency, TF over GST control); in the experiment with ETV1, 1.32 fold enrichment (6-mer frequency, TF over GST control); in the experiment with ERF, 1.31 fold enrichment (6-mer frequency, TF over GST control); in the experiment with ETV3L, 1.36 fold enrichment (6-mer frequency, TF over GST control). Besides, the binding signal with ETS2 was 1.32 fold enrichment (6-mer frequency, TF over GST control); with SPDEF, 1.29 fold enrichment (6-mer frequency, TF over GST control); in the experiment with ETV7 it was 1.32 fold enrichment (6-mer frequency, TF over GST control); with ELF5, 1.29 fold enrichment (6-mer frequency, TF over GST control); in the experiment with ETV3, 1.36 fold enrichment (6-mer frequency, TF over GST control); in the experiment with ETV6 it was 1.33 fold enrichment (6-mer frequency, TF over GST control).

Source of the values: paper PMC7862700, “An all-to-all approach to the identification of sequence-specific readers for epigenetic DNA modifications on cytosine”.
